In the library only some 0.37% were active in any assay of this set; here they are far more common.
Rac1 wt GTP bind: human Rac1 wildtype GTP binding, inhibitors and activators; GST-Rac1 beads, fluorescent GTP binding, flow cytometry; actives lie on both sides; 0 = cold GTP competed, 100 = untreated; AID 757; GTP binding activity (% of control), % at 10 µM; 190,000 tested, 0.27% active; P63000;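 active = GTP binding activity at least 20 points away from the 100% control level, either lower or higher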
Rab2A wt mod: changes GTP binding to wildtype dog Rab2A, up or down | GST-Rab2 wt beads, Bodipy-GTP binding, flow cytometry | GTP binding activity, % at 10 µM | AID 760 | 190,000 tested, 0.19% active | P61105;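 active = GTP binding activity at least 20 points away from 100%, either lowered or raised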;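 note: 0% = beads with excess unlabeled GTP and 100% = no-compound control corrected for plate trend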
HRas wt GTP bind: human HRas wildtype GTP binding, change in either direction; P01112; GST-Ras wt beads, Bodipy-FL-GTP binding, flow cytometry; actives lie on both sides; GTP binding activity, % at 10 µM; 190,000 tested, 0.14% active; AID 759;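 active = GTP binding activity at least 20% away from the 100% baseline, either lowered as inhibitor or raised as activator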;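 note: 0% = unlabeled GTP competition control and 100% = no-compound control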
Target sequence (P01112 whole entry, looked up): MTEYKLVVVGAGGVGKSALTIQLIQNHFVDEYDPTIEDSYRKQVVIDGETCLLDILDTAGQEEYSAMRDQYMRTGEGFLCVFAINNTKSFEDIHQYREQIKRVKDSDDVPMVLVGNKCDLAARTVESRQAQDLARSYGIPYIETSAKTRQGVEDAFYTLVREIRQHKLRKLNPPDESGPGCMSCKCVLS
Rac1 mut GTP: modulators of GTP binding to human Rac1 activated mutant. AID 764. percent activity (GTP binding), % at 10 µM. 190,000 tested, 0.11% active. P63000. GST-Rac1 activated beads, fluorescent GTP binding, flow cytometry; actives lie on both sides; 100% means binding = to untreated wells;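 active = GTP binding at least 20 percentage points away from the 100% baseline, in either direction, so actives lie on both sides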
Rab7 wt GTP bind: dog Rab7 wildtype GTP binding, inhibitors and activators; GST-Rab7 beads, fluorescent GTP binding, flow cytometry; actives lie on both sides; untreated = 100%, excess cold GTP = 0%; GTP binding activity (percent of control), % at 10 µM; 190,000 tested, 0.055% active; AID 758;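 active = fluorescent GTP binding to Rab7 beads changed by at least 20 points from the 100% baseline, either direction, mostly lower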;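 note: median green fluorescence of bound Bodipy-FL-GTP per Rab7 bead population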
Cdc42 wt GTP: modulators (inhibitors or activators) of GTP binding to human Cdc42 wildtype | P60953 | GST-Cdc42 beads, Bodipy-GTP binding, flow cytometry; actives lie on both sides | percent activity (GTP binding), % at 10 µM | 190,000 tested, 0.2% active | AID 761;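 active = percent activity GTP binding at least 20 points away from the 100% baseline, either down as inhibitor or up as activator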;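 note: median bead fluorescence of bound Bodipy-FL-GTP at 100 nM; 0% = excess unlabeled GTP control and 100% = no compound control; below 100% means less GTP binding so inhibitor and above means activator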
Target sequence (P60953 whole entry, looked up): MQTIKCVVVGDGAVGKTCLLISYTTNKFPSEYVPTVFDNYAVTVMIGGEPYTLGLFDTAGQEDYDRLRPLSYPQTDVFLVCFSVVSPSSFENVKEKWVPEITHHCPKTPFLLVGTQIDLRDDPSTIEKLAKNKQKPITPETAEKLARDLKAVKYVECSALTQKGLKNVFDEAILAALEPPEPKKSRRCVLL
An asterisk follows results filed as active; [ ] = dose if it differs, or a comment.

SMILES	Rac1 wt GTP bind	Rab2A wt mod	HRas wt GTP bind	Rac1 mut GTP	Rab7 wt GTP bind	Cdc42 wt GTP
CC(COc1ccccc1)N1CCC(CO)(Cc2ccccc2)CC1 (configuration not stated)	99	95	100	96	96	98
C#CCn1c(=NC(=O)c2sc3ccccc3c2Cl)sc2cc(S(N)(=O)=O)ccc21	103	99	99	99	96	100
c1ccc2sc(NC3=NCN(CC4CCCO4)CN3)nc2c1 (configuration not stated)	95	96	95	97	95	97
O=c1[nH]c2ccccc2c2nc3ccccn3c12	99	92	93	95	94	95
O=C(Cn1cc(C(F)(F)F)ccc1=O)Nc1cccc(S(=O)(=O)N2CCOCC2)c1	103	99	99	97	99	100
CCOC(=O)Cn1nc(C(F)F)c(Br)c1C	100	98	96	95	98	97
COc1ccc(C(=O)C2CCCN(Cc3c[nH]c4ccccc34)C2)c(OC)c1 (configuration not stated)	99	97	98	95	103	93
Cc1nnc2c3ccccc3c(Cl)nn12	92	97	95	94	102	94
O=C(O)c1ccccc1SCc1ccc2c(c1)OCO2	135*[activator]	127*[activator]	123*[activator]	127*[activator]	121*[activator]	135*[activator]
COc1cccc(NC(=O)CSC(N)=O)c1	101	98	99	99	95	99
O=C(NC1CCCCCC1)c1cc(=O)[nH]c2ccc(S(=O)(=O)N3CCOCC3)cc12	98	94	96	100	92	97
COC(=O)COc1ccc(/C=N/NC(=O)c2ccc(N(Cc3ccccc3)S(C)(=O)=O)cc2)cc1	76*	76*	81	88	89	86
CCCOC(=O)c1c(NC(=O)CCC(=O)O)sc2c1CCCCC2	92	76*	83	80	91	81
O=C(Cn1cnc2c(nnn2Cc2ccccc2)c1=O)NCC1CCCO1 (configuration not stated)	110	102	104	99	101	104
Cc1cc(NC(=O)CSc2nc(-c3ccccc3)c(C#N)c(=O)[nH]2)no1	77*	78*	75*	76*	77*	75*
CC(C)(C)C1CCc2onc(C(=O)NC3CCCC3)c2C1 (configuration not stated)	102	100	104	98	99	105
Cc1cccc2sc(NNC(=O)c3cc(=O)c4ccccc4o3)nc12	81	83	84	74*	97	77*
CC(C)C(NCc1c(Cl)cccc1Cl)C(=O)O (configuration not stated)	124*[activator]	115	114	114	112	118
COc1ccc(-c2cc(C(F)(F)F)nc(-n3ccnc3)n2)cc1	94	94	95	96	97	91
Cc1cc(-c2ccccc2)nc(SCC(=O)N2CCCC2)n1	99	96	98	96	96	97
Cc1ccc(S(=O)(=O)c2cc3c(=O)n4ccccc4nc3n(C)c2=N)cc1	93	78*	79*	91	93	82
O=C(NC1CCCCC1)c1noc2c1CCCCC2	120*[activator]	110	109	102	105	114
O=C(N/N=C/c1ccc([N+](=O)[O-])o1)c1cn(-c2ccccc2)nc1-c1ccc(Cl)cc1	79*	82	81	86	98	81
CCCCNC(=S)Nc1ccccc1Cc1ccccc1	99	96	97	94	100	95
O=C(O)CC/C(=C\c1ccc(N2CCOCC2)c([N+](=O)[O-])c1)c1nc2ccccc2s1	82	74*	77*	72*	80	71*
SMILES	Rac1 wt GTP bind	Rab2A wt mod	HRas wt GTP bind	Rac1 mut GTP	Rab7 wt GTP bind	Cdc42 wt GTP
O=C(CNS(=O)(=O)c1cccs1)NCc1ccccc1	99	97	99	94	102	99
O=C(CCOc1ccccc1)Nc1nnc(-c2ccc3c(c2)OCCO3)o1	90	90	88	88	99	89
O=C(Nc1nnc(-c2ccc3c(c2)OCCO3)o1)c1ccc(Cc2ccccc2)cc1	92	81	85	79*	86	80
CC(C)c1nc(NCCO)c2nnn(Cc3ccccc3)c2n1	103	102	100	98	105	99
COc1cc(N=c2oc3c(C)ncc(CO)c3cc2C(N)=O)cc(OC)c1OC	64*	67*	68*	83	91	68*
CC1=NC(=O)C(N=Nc2ccccc2C(=O)O)N1c1ccccc1 (configuration not stated)	79*	80	84	81	91	80
CC(=O)Nc1ccc(Nc2ccc3nonc3c2[N+](=O)[O-])cc1	98	93	95	95	94	95
O=Cc1ccc(OCC(=O)Nc2ccccc2C(F)(F)F)cc1	98	100	98	94	103	100
N#CC1(NC(=O)CN2CCc3ccccc3C2)CCCC1	101	96	97	95	96	98
COc1cc(/C=C(\C#N)c2nc3ccc(C)cc3[nH]2)cc([N+](=O)[O-])c1O	70*	77*	83	85	84	78*
Cc1ccc(-c2nnc3c4ccccc4c(C)nn23)cc1NC(=O)CN1CCOCC1	97	94	96	97	95	96
O=C(Nc1cc(S(=O)(=O)Nc2ccccc2Cl)ccc1O)c1sc2cc(Cl)ccc2c1Cl	83	85	87	78*	94	80
CCCc1nnc2c(N(C)S(=O)(=O)c3ccc(C)cc3)nc3ccccc3n12	104	97	101	101	101	101
CC1=C(C#N)c2nc(N)c(C#N)c(C)c2/C1=C\c1ccc(-c2ccccc2C(=O)O)o1	75*	76*	81	81	88	78*
Cc1ccc(C(=O)COC(=O)c2ccc3c(c2)C(=O)N(c2cccc4ncccc24)C3=O)cc1	71*	71*	76*	75*	84	77*
O=C(OC1CCCCC1)c1ccc(NC(=O)C2CCCCC2)cc1	99	99	97	99	95	79*
CN(/N=C/C=C/c1ccccc1)C1=NS(=O)(=O)c2ccccc21	65*	72*	68*	81	86	74*

Screens: PubChem, NMMLSC
